Test results taken from PubChem BioAssay (NCATS).
Records with an inconclusive call do not appear. The source made the active and inactive calls. The call rests on the fitted dose curve; in most records, active means well fitted inhibition curve with a large enough effect; inconclusive means small, poorly fitted or top-dose-only effect; inactive means flat fitted curve, though single readings scatter.

Tests used:
Experiment in all cases: qHTS profiling for inhibitors of Plasmodium falciparum proliferation (AID 504749); further: nearly all actives have a fitted effect of over 60% in size
Details in all cases: P. falciparum in erythrocytes, SYBR Green DNA, 72 h; series mostly up to 28.7 µM
[1] = system: CP262
How it was run: (§1)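 SYBR Green fluorescence (ex 485 nm, em 535 nm) reports parasite DNA after 72 h compound exposure of infected red cells at 0.3% parasitemia, 2.5% hematocrit; signal normalized to 0.29 uM artemisinin and vehicle wells.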

[2] = system: CP265
How it was run: as §1

[3] = system: CP266
How it was run: as §1

[4] = system: CP268
How it was run: as §1

[5] = system: CP269
How it was run: as §1

[6] = system: CP286
How it was run: as §1

[7] = system: CP291
How it was run: as §1

[8] = system: CP297
How it was run: as §1

[9] = system: CP305
How it was run: as §1

[10] = system: CP315
How it was run: as §1

[11] = system: CP325
How it was run: as §1

[12] = system: CP329
How it was run: as §1

[13] = system: CP335
How it was run: as §1

[14] = system: DFO2036
How it was run: as §1

[15] = system: DIV14
How it was run: as §1

[16] = system: DIV17
How it was run: as §1

[17] = system: DIV30
How it was run: as §1

[18] = system: Dd2
How it was run: as §1

[19] = system: ECU
How it was run: as §1

[20] = system: FAB9
How it was run: as §1

Measured: Potency

O=P1(N(CCCl)CCCl)NCCCO1 (centres undefined)
inactive: [1] | [2] | [3] | [4] | [5] | [6] | [7] | [8] | [9] | [10] | [11] | [12] | [13] | [14] | [15] | [16] | [17] | [18] | [19] | [20]

CC(C)=CC1C(C(=O)OCN2C(=O)C3=C(CCCC3)C2=O)C1(C)C (centres undefined)
inactive: [1] | [2] | [3] | [4] | [5] | [6] | [7] | [8] | [9] | [10] | [11] | [12] | [13] | [14] | [15] | [16] | [17] | [18] | [19] | [20]

CCC(C)(C)c1ccc(O)cc1
inactive: [1] | [2] | [3] | [4] | [5] | [6] | [7] | [8] | [9] | [10] | [11] | [12] | [13] | [14] | [15] | [16] | [17] | [18] | [19] | [20]

CCCCCCC(=O)CCCCCC/C=C/C[C@@H](O)[C@H](O)[C@@](N)(CO)C(=O)O
inactive: [1] | [2] | [3] | [4] | [5] | [6] | [7] | [8] | [9] | [10] | [11] | [12] | [13] | [14] | [15] | [16] | [17] | [18] | [19] | [20]

CN1C(=O)NC(=O)C(C)(C2=CCCCC2)C1=O (centres undefined)
inactive: [1] | [2] | [3] | [4] | [5] | [6] | [7] | [8] | [9] | [10] | [11] | [12] | [13] | [14] | [15] | [16] | [17] | [18] | [19] | [20]

COP(=S)(OC)Oc1ccc(S(=O)(=O)N(C)C)cc1
inactive: [1] | [2] | [3] | [4] | [5] | [6] | [7] | [8] | [9] | [10] | [11] | [12] | [13] | [14] | [15] | [16] | [17] | [18] | [19] | [20]

O=c1[nH]oc2c1CCNC2
inactive: [1] | [2] | [3] | [4] | [5] | [6] | [7] | [8] | [9] | [10] | [11] | [12] | [13] | [14] | [15] | [16] | [17] | [18] | [19] | [20]

COc1c2c(cc3c1OCO3)CCN(C)C2
inactive: [1] | [2] | [3] | [4] | [5] | [6] | [7] | [8] | [9] | [10] | [11] | [12] | [13] | [14] | [15] | [16] | [17] | [18] | [19] | [20]

C[C@](O)(CS(=O)(=O)c1ccc(F)cc1)C(=O)Nc1ccc(C#N)c(C(F)(F)F)c1
inactive: [1] | [2] | [3] | [4] | [5] | [6] | [7] | [8] | [9] | [10] | [11] | [12] | [13] | [14] | [17] | [18] | [20]

CNC(C)(C)Cc1ccccc1
inactive: [1] | [2] | [3] | [4] | [5] | [6] | [7] | [8] | [9] | [10] | [11] | [12] | [13] | [14] | [15] | [16] | [17] | [18] | [19] | [20]

Clc1ccc2c(c1)C(c1ccccc1)=NCc1nncn1-2
inactive: [1] | [2] | [3] | [4] | [5] | [6] | [7] | [8] | [9] | [10] | [11] | [12] | [13] | [14] | [15] | [16] | [17] | [18] | [19] | [20]

O=C1OC(c2ccc(O)c(S(=O)(=O)O)c2)(c2ccc(O)c(S(=O)(=O)O)c2)c2c(Br)c(Br)c(Br)c(Br)c21
inactive: [1] | [2] | [3] | [4] | [5] | [6] | [7] | [8] | [9] | [10] | [11] | [12] | [13] | [14] | [15] | [16] | [17] | [18] | [19] | [20]

O=C(O)CCCc1ccc(N(CCCl)CCCl)cc1
inactive: [1] | [2] | [3] | [4] | [5] | [6] | [7] | [8] | [9] | [10] | [11] | [12] | [13] | [14] | [15] | [16] | [17] | [18] | [19] | [20]

CN1C(=O)CC(=O)N(c2ccccc2)c2cc(Cl)ccc21
inactive: [1] | [2] | [3] | [4] | [5] | [6] | [7] | [8] | [9] | [10] | [11] | [12] | [13] | [14] | [15] | [16] | [17] | [18] | [19] | [20]

NC(=O)CS(=O)C(c1ccccc1)c1ccccc1 (centres undefined)
inactive: [1] | [2] | [3] | [4] | [5] | [6] | [7] | [8] | [9] | [10] | [11] | [12] | [13] | [14] | [15] | [16] | [17] | [18] | [19] | [20]

CCC1(c2ccccc2)C(=O)N(COC)C(=O)N(COC)C1=O
inactive: [1] | [2] | [3] | [4] | [5] | [6] | [7] | [8] | [9] | [10] | [11] | [12] | [13] | [14] | [15] | [16] | [17] | [18] | [19] | [20]

O=C1c2ccccc2C(=O)C1C(=O)C(c1ccccc1)c1ccccc1
inactive: [1] | [2] | [3] | [4] | [5] | [6] | [7] | [8] | [9] | [10] | [11] | [12] | [13] | [14] | [15] | [16] | [17] | [18] | [19] | [20]

CN1C(=O)COc2c(C(=O)NC3CN4CCC3CC4)cc(Cl)cc21 (centres undefined)
inactive: [1] | [2] | [3] | [4] | [5] | [6] | [7] | [8] | [9] | [10] | [11] | [12] | [13] | [14] | [15] | [16] | [17] | [18] | [19] | [20]

Nc1ccc([As](=O)(O)O)cc1
inactive: [1] | [2] | [3] | [4] | [5] | [6] | [7] | [8] | [9] | [10] | [11] | [12] | [13] | [14] | [15] | [16] | [17] | [19] | [20]

O=c1oc2ccccc2c(O)c1Cc1c(O)c2ccccc2oc1=O
inactive: [1] | [2] | [3] | [4] | [5] | [6] | [7] | [8] | [9] | [10] | [11] | [12] | [13] | [14] | [15] | [16] | [17] | [18] | [19] | [20]

O=C1CN=C(c2ccccc2)c2cc([N+](=O)[O-])ccc2N1
inactive: [1] | [2] | [3] | [4] | [5] | [6] | [7] | [8] | [9] | [10] | [11] | [12] | [13] | [14] | [16] | [17] | [18] | [19] | [20]

Oc1ccc(Cl)cc1
inactive: [1] | [2] | [3] | [4] | [5] | [6] | [7] | [8] | [9] | [10] | [11] | [12] | [14] | [15] | [16] | [17] | [18] | [19] | [20]

CN1CCC(O)(c2ccc(F)cc2)C(C(=O)c2ccc(F)cc2)C1 (centres undefined)
inactive: [1] | [2] | [3] | [4] | [5] | [6] | [7] | [8] | [9] | [10] | [11] | [12] | [13] | [14] | [15] | [16] | [17] | [18] | [19] | [20]

Nc1nc(N)nc(NC2CC2)n1
inactive: [1] | [2] | [3] | [4] | [5] | [6] | [7] | [8] | [9] | [10] | [11] | [12] | [13] | [14] | [15] | [16] | [17] | [18] | [19] | [20]

NCCc1ccc(O)cc1
inactive: [1] | [2] | [3] | [4] | [5] | [6] | [7] | [8] | [9] | [10] | [11] | [12] | [13] | [14] | [15] | [16] | [17] | [18] | [19] | [20]

O=C1Nc2ccc(Cl)cc2C(c2ccccc2)=NC1O (centres undefined)
inactive: [1] | [2] | [3] | [4] | [5] | [6] | [7] | [8] | [9] | [10] | [11] | [12] | [13] | [14] | [15] | [16] | [17] | [18] | [19] | [20]
